# In paper PMC5540273 (PLoS ONE, 2017):
# Where two headings read alike, the source gives them in different places.
# Columns and labels:
# [1] = test system: FLT3; conditions: concentration: 1 μM, replicates: in singlicate; n = 1
# [2] = test system: FLT4; conditions: concentration: 1 μM, replicates: in singlicate; n = 1
# [3] = test system: FRK; conditions: concentration: 1 μM, replicates: in singlicate; n = 1
# [4] = test system: FYN; conditions: concentration: 1 μM, replicates: in singlicate; n = 1
# [5] = test system: GAK; conditions: concentration: 1 μM, replicates: in singlicate; n = 1
# [6] = test system: T1, GCN2(Kin.Dom.2,S808G); conditions: concentration: 1 μM, replicates: in singlicate; n = 1
# T1 construct: gene EIF2AK4
# [7] = test system: GRK1; conditions: concentration: 1 μM, replicates: in singlicate; n = 1
# [8] = test system: T2, GRK2; conditions: concentration: 1 μM, replicates: in singlicate; n = 1
# T2 construct: gene ADRBK1
# [9] = test system: T3, GRK3; conditions: concentration: 1 μM, replicates: in singlicate; n = 1
# T3 construct: gene ADRBK2
# [10] = test system: GRK4; conditions: concentration: 1 μM, replicates: in singlicate; n = 1
# [11] = test system: GRK7; conditions: concentration: 1 μM, replicates: in singlicate; n = 1
# [12] = test system: GSK3A; conditions: concentration: 1 μM, replicates: in singlicate; n = 1
# [13] = test system: GSK3B; conditions: n = 1
# [14] = test system: T4, HASPIN; conditions: concentration: 1 μM, replicates: in singlicate; n = 1
# T4 construct: gene GSG2
# [15] = test system: HCK; conditions: concentration: 1 μM, replicates: in singlicate; n = 1
# [16] = test system: HIPK1; conditions: concentration: 1 μM, replicates: in singlicate; n = 1
# [17] = test system: HIPK2; conditions: concentration: 1 μM, replicates: in singlicate; n = 1
# [18] = test system: HIPK3; conditions: concentration: 1 μM, replicates: in singlicate; n = 1
# [19] = test system: HIPK4; conditions: concentration: 1 μM, replicates: in singlicate; n = 1
# [20] = test system: HPK1; conditions: concentration: 1 μM, replicates: in singlicate; n = 1
# [21] = concentration: 1 μM, replicates: in singlicate
# 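Also: KINOMEscan kinase panel screen.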
structure (smiles),measurement,setting,value
CS(=O)(=O)c1ccc(-c2c(-c3ncn[nH]3)sc(N3CCOCC3)c2C#N)cc1,%Inh,[1],0%
same,%Inh,[2],0%
same,%Inh,[3],8%
same,%Inh,[4],0%
same,%Inh,[5],0%
same,%Inh,[6],11%
same,%Inh,[7],25%
same,%Inh,[8],26%
same,%Inh,[9],26%
same,%Inh,[10],0%
same,%Inh,[11],43%
same,%Inh,[12],0%
same,%Inh,[13]; [21],24%
same,%Inh,[14],0%
same,%Inh,[15],43%
same,%Inh,[16],38%
same,%Inh,[17],24%
same,%Inh,[18],28%
same,%Inh,[19],8%
same,%Inh,[20],0%
O=C1NC(=O)C(N2CCc3ccccc32)=C1c1ccccc1Cl [SB-373598],%Inh,[1],2%
same,%Inh,[2],20%
same,%Inh,[3],20%
same,%Inh,[4],18%
same,%Inh,[5],0%
same,%Inh,[6],4%
same,%Inh,[7],19%
same,%Inh,[8],0%
same,%Inh,[9],0%
same,%Inh,[10],24%
same,%Inh,[11],0%
same,%Inh,[12],4%
same,%Inh,[13]; 1 µM,27%
same,%Inh,[14],100%
same,%Inh,[15],0%
same,%Inh,[16],30%
same,%Inh,[17],24%
same,%Inh,[18],13%
same,%Inh,[19],12%
same,%Inh,[20],0%
Cl.O=C(Nc1cccc(-c2nn3ncccc3c2-c2ccnc(Nc3cccnc3)n2)c1)c1c(F)cccc1F [GSK312879],%Inh,[1],0%
same,%Inh,[2],9%
same,%Inh,[3],15%
same,%Inh,[4],21%
same,%Inh,[5],8%
same,%Inh,[6],0%
same,%Inh,[7],20%
same,%Inh,[8],0%
same,%Inh,[9],27%
same,%Inh,[10],0%
same,%Inh,[11],0%
same,%Inh,[12],48%
same,%Inh,[13]; [21],25%
same,%Inh,[14],0%
same,%Inh,[15],52%
same,%Inh,[16],0%
same,%Inh,[17],0%
same,%Inh,[18],11%
same,%Inh,[19],0%
same,%Inh,[20],31%
C[C@@H]1CCCCN1c1cc(-c2ccc3c(N)n[nH]c3c2)nc(N)n1 [GSK2258759],%Inh,[1],0%
same,%Inh,[2],0%
same,%Inh,[3],5%
same,%Inh,[4],19%
same,%Inh,[5],14%
same,%Inh,[6],0%
same,%Inh,[7],0%
same,%Inh,[8],0%
same,%Inh,[9],0%
same,%Inh,[10],0%
same,%Inh,[11],0%
same,%Inh,[12],3%
same,%Inh,[13]; [21],3%
same,%Inh,[14],14%
same,%Inh,[15],0%
same,%Inh,[16],0%
same,%Inh,[17],0%
same,%Inh,[18],14%
same,%Inh,[19],0%
same,%Inh,[20],28%
COC(=O)c1c(-c2ccccc2)c2cc(C(=O)O)ccc2c(=O)n1Cc1ccccc1,%Inh,[1],0%
same,%Inh,[2],0%
same,%Inh,[3],48%
same,%Inh,[4],0%
same,%Inh,[5],0%
same,%Inh,[6],10%
same,%Inh,[7],0%
same,%Inh,[8],0%
same,%Inh,[9],3%
same,%Inh,[10],23%
same,%Inh,[11],0%
same,%Inh,[12],0%
same,%Inh,[13]; [21],0%
same,%Inh,[14],31%
same,%Inh,[15],0%
same,%Inh,[16],14%
same,%Inh,[17],0%
same,%Inh,[18],0%
same,%Inh,[19],0%
same,%Inh,[20],0%
COc1cccc(NC(=O)NC2CCN(c3ccnc(Nc4ccc(F)cc4)n3)C2)c1 (centres unmarked) [GSK1379721],%Inh,[1],3%
same,%Inh,[2],0%
same,%Inh,[3],0%
same,%Inh,[4],25%
same,%Inh,[5],3%
same,%Inh,[6],0%
same,%Inh,[7],0%
same,%Inh,[8],0%
same,%Inh,[9],18%
same,%Inh,[10],0%
same,%Inh,[11],0%
same,%Inh,[12],21%
same,%Inh,[13]; [21],10%
same,%Inh,[14],0%
same,%Inh,[15],0%
same,%Inh,[16],0%
same,%Inh,[17],0%
same,%Inh,[18],7%
same,%Inh,[19],0%
same,%Inh,[20],59%
Fc1cc(Cl)ccc1Nc1ccnc2cc(I)ccc12 [GW551191],%Inh,[1],0%
same,%Inh,[2],3%
same,%Inh,[3],20%
same,%Inh,[4],25%
same,%Inh,[5],82%
same,%Inh,[6],5%
same,%Inh,[7],0%
same,%Inh,[8],0%
same,%Inh,[9],32%
same,%Inh,[10],4%
same,%Inh,[11],0%
same,%Inh,[12],26%
same,%Inh,[13]; [21],3%
same,%Inh,[14],0%
same,%Inh,[15],0%
same,%Inh,[16],0%
same,%Inh,[17],0%
same,%Inh,[18],0%
same,%Inh,[19],0%
same,%Inh,[20],35%
COC(=O)c1c(-c2ccccc2)c2cc(OC)ccc2c(=O)n1Cc1ccccc1,%Inh,[1],8%
same,%Inh,[2],9%
same,%Inh,[3],45%
same,%Inh,[4],0%
same,%Inh,[5],6%
same,%Inh,[6],2%
same,%Inh,[7],0%
same,%Inh,[8],0%
same,%Inh,[9],1%
same,%Inh,[10],0%
same,%Inh,[11],24%
same,%Inh,[12],14%
same,%Inh,[13]; [21],18%
same,%Inh,[14],3%
same,%Inh,[15],22%
same,%Inh,[16],7%
same,%Inh,[17],11%
same,%Inh,[18],3%
same,%Inh,[19],0%
same,%Inh,[20],0%
O=C(Nc1ccccc1)Nc1cccc(Oc2ccc3nccn3n2)c1,%Inh,[1],4%
same,%Inh,[2],67%
same,%Inh,[3],0%
same,%Inh,[4],0%
same,%Inh,[5],0%
same,%Inh,[6],14%
same,%Inh,[7],0%
same,%Inh,[8],0%
same,%Inh,[9],0%
same,%Inh,[10],23%
same,%Inh,[11],0%
same,%Inh,[12],50%
same,%Inh,[13]; [21],0%
same,%Inh,[14],4%
same,%Inh,[15],24%
same,%Inh,[16],0%
same,%Inh,[17],27%
same,%Inh,[18],0%
same,%Inh,[19],9%
same,%Inh,[20],33%
COc1cc2nccc(Nc3ccc(NC(=O)c4ccc(C)cc4)c(O)c3)c2cc1OC.Cl [GW440132],%Inh,[1],0%
same,%Inh,[2],0%
same,%Inh,[3],25%
same,%Inh,[4],17%
same,%Inh,[5],11%
same,%Inh,[6],0%
same,%Inh,[7],0%
same,%Inh,[8],0%
same,%Inh,[9],29%
same,%Inh,[10],0%
same,%Inh,[11],0%
same,%Inh,[12],4%
same,%Inh,[13]; [21],0%
same,%Inh,[14],0%
same,%Inh,[15],0%
same,%Inh,[16],6%
same,%Inh,[17],0%
same,%Inh,[18],0%
same,%Inh,[19],3%
same,%Inh,[20],24%
